# HEK293 tox = cytotoxicity counter-screen for GLP-1 receptor inverse agonists | HEK293 cAMP-luciferase reporter cells, luminescence, 24 h | Potency, µM (series often up to 38.3 µM), for the others: at the highest dose activity change, negative = inhibition, actives largely listed as inhibitors | 410,000 tested, 0.13% active | AID 624418;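 note: loss of luciferase light is scored as toxicity; % is set by controls: 0 for no effect and ±100 for the full control effect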
#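 Compound-treated cells are incubated 24 hr at 37 deg C under 5% CO2 after a 12 hour attachment period, then luciferase detection reagent is added and luminescence is measured following 12 min at room temperature; lowered signal indicates toxicity.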
# GLP1R inv ag = inverse agonists of human GLP-1 receptor | P43220 | HEK293 GLP-1R CRE-luciferase, luminescence, 24 h; GLP-1R form is constitutively active | Potency, µM (titrated, usually from 38.3 µM), for inactives: top-dose activity change, negative = inhibition, actives largely listed as inhibitors | 410,000 tested, 1.6% active | AID 624417; note: % is set by controls: 0 for no effect and ±100 for the full control effect; nearly all actives have a fitted effect of over 55% in size
#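 Cells are plated, allowed 12 hours at 37 deg C, then treated with compounds for 24 hr before luciferase detection reagent is added and luminescence is read after 12 min at room temperature. The HEK293 line carries constitutively active GLP-1R with a cAMP-responsive reporter.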
# GLP-1R agonist = activates the human GLP-1 receptor | P43220 | 380,000 tested, 0.007% active | HEK293 GLP-1R CRE-luciferase, luminescence, 4-6 h; cells express a hypersensitive GLP-1R form | Potency, µM (doses to about 45.6 µM), without a hit: top-dose activation, usual class: activators; note: % of control where 0% means no effect
# ClpP mod = qHTS Assay for Activators of ClpP | ATP-dependent Clp protease proteolytic subunit (Bacillus subtilis (strain 168)), P80244 | purified B. subtilis ClpP, FRET peptide cleavage, 20 min | Potency, µM (highest dose often 57.5 µM), inactives show top-dose activity change, negative = active | 340,000 tested, 1.9% active; active = well fitted falling curve with a large enough effect; inconclusive = small, poorly fitted or top-dose-only effect; inactive = no such curve, though single readings can be large or run the other way; note: the source files actives as falling curves though it sought activators and does not explain the sign; nearly all actives have a fitted effect of over 65% in size
#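 ClpP 10 microg/mL final, pH 8 Tris/KCl buffer with BSA, glycerol, Tween-20; compound pinned in; FRET-FV substrate; RT 20 min; Ex320/Em430; ΔFRET vs ADEP 5.8 microM, DMSO, no enzyme.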
# The depositor's hits bear a star; i = inactive; ? = inconclusive; . = not tested or not shown; ! = a repeat was not active; [ ] = remark or other dose. The list is not random: actives were taken first. Their share in the collection is about 3.2%. Unless noted, calls come from the whole dose curve; as a rule, active = well fitted curve in the direction sought with a large enough effect; inconclusive = small, poorly fitted or top-dose-only effect, or another doubt; inactive = no such curve, though single readings can be large; an effect the other way counts as inactive or inconclusive. Potency is the fitted concentration of half-maximal effect.
SMILES,HEK293 tox,GLP1R inv ag,GLP-1R agonist,ClpP mod
N#Cc1ccc(S(=O)(=O)N2CCN(c3nc(-c4cccs4)nc4ccccc34)CC2)cc1,.,.,.,4%
COc1cccc(/C=N/NC(=O)CSc2nnc(C)n2-c2ccccc2)c1OC,40%,3%,10%,28µM*
CCCCN(CCCC)c1nc2ccccc2nc1C(C#N)C(=O)NCCCOC (centres undefined),131%,-14%,1%,-7%
N#Cc1c(C(F)(F)F)cc(-c2ccccc2)[nH]c1=O,-7%,3%,2%,?
COc1ccccc1C(CC(=O)Nc1ccc(C)c(C)c1)c1ccc(OC(C)C)cc1 (centres undefined),2%,?,6%,.
CNC(=O)C1CCC(Cn2c(=O)c3sccc3n(CC(=O)Nc3ccc(C)cc3C)c2=O)CC1 (centres undefined),10%,3%,.,-1%
O=C(Nc1ccccc1N1CCOCC1)c1ccc(F)c(S(=O)(=O)N2CCOCC2)c1,-2%,3%,5%,-1%
Cc1ccc(-c2nc(C#N)c(NCCc3ccccn3)o2)cc1,4%,52%,-11%,?
CCCNC(=S)N(Cc1ccccc1)Cc1nc2ccccc2c(=O)[nH]1,-29%,?,1%,28µM*
C=CCN(C)CCCCCCOc1ccc(C(=O)c2ccc(Br)cc2)c(F)c1,.,.,.,1%
CCCCC(CC)Cn1c(N)c(C#N)c2nc3ccccc3nc21 (centres undefined),21%,-12%,-1%,32µM*
CCOc1ccc(CNC(=O)c2cnc3sc(N(CC)CC)nn3c2=O)cc1OC,12%,9%,.,32µM*
CCCCNC(=O)CSc1nc2cc3c(cc2c(=O)n1CCCC(=O)NCc1ccc(OC)cc1)OCO3,9%,7%,.,-3%
COc1ccc(-c2cc(C(F)(F)F)nc(N3CCN(C)CC3)n2)cc1,-33%,?,6%,-14%
O=C(NCCc1ccccc1)c1ccccc1NS(=O)(=O)N1CCCC1,-6%,-8%,1%,14µM*
Cc1cccc(N(CC(=O)NC2CC2)S(=O)(=O)c2ccc(Cl)cc2)c1,5%,?,-1%,1%
Cc1ccccc1OCC(=O)OCc1cc(=O)n2nc(C3CC3)sc2n1,2%,15%,.,-3%
CCCCC(=O)NC(Nc1cc(C)ccn1)(C(=O)OCC)C(F)(F)F (centres undefined),-11%,?,-12%,25µM*
Cc1cccc(N(Cc2cc(=O)[nH]c3ccccc23)C(=O)CCl)c1,-17%,2.5µM*,-10%,-20%
O=C(CC1SC(=Nc2ccc(OC(F)F)cc2)N(CCN2CCOCC2)C1=O)Nc1ccccc1 (centres undefined),-9%,10µM*,8%,-1%
CCCC(=O)N(CCN(Cc1ccccc1)C(=O)CCC)Cc1ccccc1,-24%,13µM*,1%,-1%
Cc1cc(C)c(S(=O)(=O)ON2C(=O)c3ccccc3C2=O)cc1C,?,5%,-2%,8.9µM*
CCCCn1c(N)c(N(CC(C)C)C(=O)COC(=O)c2ccccc2NCCO)c(=O)[nH]c1=O,10%,6%,-8%,16µM*
COc1ccc2c(c1)CCc1c-2n[nH]c1C(=O)NCCC(C)C,-2%,7.9µM*,-3%,-22%
COc1cccc(NC(=O)CN(C)C(=O)c2ccc(-c3ccccc3Cl)o2)c1,-6%,8.9µM*,7%,-1%
SMILES,HEK293 tox,GLP1R inv ag,GLP-1R agonist,ClpP mod
O=S(=O)(c1ccc(NC2CCCc3ccccc32)nc1)N1CCOCC1 (centres undefined),-8%,3%,0%,32µM*
COC(=O)CCC(=O)N(CCN(Cc1ccccc1)C(=O)CCC(=O)OC)Cc1ccccc1,-9%,20%,6%,.
CC(=O)Nc1ccc2oc(-c3cc(F)c(F)cc3Cl)nc2c1,34%,-3%,-2%,18µM*
COc1cccc(C(=O)N=c2sc3cc(S(C)(=O)=O)ccc3n2C)c1,3%,83%,21%,.
Cc1cc(=O)c2cc(C(=O)c3ccccc3)ccc2[nH]1,-12%,14%,-13%,-3%
CCOc1ccc(NC(=O)/C=C/c2ccccc2)c([N+](=O)[O-])c1,-1%,8%,1%,-1%
COc1ccc(-c2cc(C(=O)NCc3ccc(F)cc3)c3c(-c4ccc(F)cc4)[nH]nc3n2)cc1OC,2%,2%,.,4%
C/C=C/c1ccc(OCCCCN2CC(C)CC(C)C2)c(OC)c1 (centres undefined),?,11µM*,-1%,0%
CC(=O)c1cccc(Nc2cc(C)nc3nc(Cc4ccccc4)nn23)c1,-4%,6%,.,1%
O=C(c1ccc2nc(N3CCCCC3)sc2c1)N1CCN(Cc2ccc3c(c2)OCO3)CC1,5%,10µM*,0%,-14%
CCC(C)NC(=O)C1CCN(S(=O)(=O)c2ccc3c(c2)CCCN3C(C)=O)CC1 (centres undefined),-3%,14%,.,-1%
O=C(Cn1nc2c(cc1=O)CCCC2)Nc1ccc(F)cc1F,-7%,3%,.,-1%
O=C(Nc1ccc2c(c1)C(=O)N(CC1CCCO1)C2=O)c1ccccc1Br (centres undefined),4%,0%,9%,22µM*
COc1cccc(C2CC(c3ccc(Br)cc3)=NN2C(=O)c2ccncc2)c1OC (centres undefined),-9%,10µM*,16%,.
Cn1c(C(=O)NCC2CCCO2)cc2c(=O)n(C)c3ccccc3c21 (centres undefined),0%,62%,0%,4%
COc1ccc(C(=O)c2ccc(Cl)cc2)c2ccccc12,-10%,10µM*,0%,-3%
CC(=O)N1CCc2cc(S(=O)(=O)CCC(=O)O)ccc21,-14%,9%,-19%,32µM*
O=[N+]([O-])c1ccc(O)c(-c2nn[nH]n2)c1,-11%,6%,-35%,25µM*
CC(C)c1ccc(NC(=O)CSc2nnc(-c3ccccn3)n2C)cc1,-2%,-17%,0%,28µM*
CC(C)C(=O)NC(c1ccccc1Cl)c1c(O)ccc2ccccc12 (centres undefined),8%,0%,-5%,25µM*
CC(C)CN1CC(C)C(=O)NC1=S (centres undefined),1%,11%,2%,28µM*
Cc1ccc(NC(=O)C(c2ccccc2)C2CCCC2)cc1 (centres undefined),-15%,?,-3%,-1%
Brc1ccc2ncnc(NCc3ccccc3)c2c1,-11%,1.4µM*,-23%,-2%
COC(=O)c1ccc(NC(=O)CC2C(=O)N(c3cccc(OC)c3)C(=O)N2C(C)C)cc1 (centres undefined),-4%,12%,.,2%
CCNC(=O)N1c2ccc(OC)cc2C(C)=CC1(C)C,-5%,-7%,1%,32µM*
